Source: PubChem (several laboratories)
Only some compounds are listed: those with a hit (about 3.8% of all), similar ones and a draw of the others.
TIM10 inh = growth inhibitors of isogenic TIM10 control yeast, primary screen, counter-screen for tim10-1 yeast inhibitor project, luminescence, uHTS. S. cerevisiae TIM10 strain growth, BacTiter-Glo luminescence, 24 h. inhibition, % at 10 µM. actives 1.4% (n = 330,000);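 active = inhibition of 40% or more at the single tested concentration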;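 also: wild-type TIM10 isogenic control strain grown at permissive 25 °C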
tim23-1 inh = growth inhibitors of tim23-1 mutant yeast, primary screen, luminescence, uHTS | S. cerevisiae tim23-1 growth, BacTiter-Glo luminescence, 24 h | actives 1.3% (n = 330,000) | AID 463212, 2010 | inhibition, % at 20 µM;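 active = growth inhibition of the mutant yeast at or above 50%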;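 also: temperature-sensitive mutant grown at 25 °C; plate controls were DMSO-treated mutant yeast for no effect and medium wells lacking yeast for full effect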
tim10-1 inh = growth inhibitors of tim10-1 mutant yeast, primary screen, luminescence, uHTS | S. cerevisiae tim10-1 ts strain growth, BacTiter-Glo, 24 h | AID 463190, 2010 | inhibition, % at 20 µM | actives 2.2% (n = 330,000);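 active = inhibition of at least 40%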;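 also: mutant grown at 25 °C; 0% = DMSO wells with yeast and 100% = wells holding no yeast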
PfHsp90 set2 = growth inhibition of PfHsp90-expressing yeast, primary screen, antimalarial PfHsp90 inhibitor project, S. cerevisiae, BacTiter-Glo luminescence, single point, set 2; BacTiter-Glo ATP, 48 h; yeast lacking PDR1 and PDR3 efflux regulators; inhibition, % at 9.4 µM; actives 0.32% (n = 310,000); AID 504621, 2011;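 active = every replicate shows inhibition above about 80%, whatever the replicate mean, limit read from the data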;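 also: 0% = DMSO neutral controls and 100% = 20 µM radicicol positive controls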
Beta2AR agonist = beta2AR agonists driving receptor internalization, primary screen, cell-based, FAP fluorogen, flow cytometry | Beta-2 adrenergic receptor (Homo sapiens), P07550 | Am2.2-beta2AR cells | response, % (test concentration not listed) | actives 0.43% (n = 340,000);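 active = response above a set limit, near 3 SD of response in nonfluorescent compounds, cut at about 42% in these data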
Target sequence (P07550 whole entry, looked up): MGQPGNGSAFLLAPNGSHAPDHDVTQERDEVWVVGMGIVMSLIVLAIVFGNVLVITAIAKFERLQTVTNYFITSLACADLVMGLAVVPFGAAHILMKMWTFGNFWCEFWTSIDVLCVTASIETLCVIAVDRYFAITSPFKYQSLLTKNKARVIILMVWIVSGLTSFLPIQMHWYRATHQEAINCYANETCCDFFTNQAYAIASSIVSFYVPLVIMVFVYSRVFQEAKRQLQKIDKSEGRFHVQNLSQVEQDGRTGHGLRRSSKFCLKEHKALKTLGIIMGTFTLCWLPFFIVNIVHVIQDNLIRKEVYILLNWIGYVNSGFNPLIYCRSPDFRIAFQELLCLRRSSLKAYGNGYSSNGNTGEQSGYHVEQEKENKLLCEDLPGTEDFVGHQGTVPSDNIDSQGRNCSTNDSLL
tim10-1 confirm = growth inhibitors of tim10-1 mutant yeast, confirmation, single concentration, luminescence, S. cerevisiae. shares compounds with tim10-1 inh. S. cerevisiae tim10-1 ts strain growth, BacTiter-Glo, 24 h. inhibition, % at 20 µM. actives 56% (n = 7,400);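 active = inhibition of yeast growth at or above a set limit in either of two repeat tests at 20 µM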;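 also: tim10-1 mutant grown at permissive 25 °C to find synthetic lethal compounds; 0% = DMSO yeast wells and 100% = medium wells without yeast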
TIM10 conf = growth inhibitors of wild-type TIM10 yeast, confirmation, counter-screen for tim10-1 synthetic lethality project, single concentration, luminescence, S. cerevisiae; actives 63% (n = 4,600); inhibition, % at 10 µM; shares compounds with TIM10 inh; S. cerevisiae tim10 strain growth, BacTiter-Glo luminescence, 24 h;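 active = inhibition of yeast growth at or above a set limit in either of two replicates at 10 µM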;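 also: this counterscreen used the strain with wild-type TIM10; 0% = yeast with DMSO and 100% = medium wells lacking yeast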
Numbers without * were called inactive.

How did CCc1ccc(/C=C/C(=O)c2cc(Br)ccc(=O)c2O)cc1 do in these assays?
TIM10 inh: 16; tim23-1 inh: 12; tim10-1 inh: 18; PfHsp90 set2: 66; Beta2AR agonist: 21

What do the screens show for `CCOC(=O)c1ccc(NC(=O)CC2Sc3ncnn3C2=O)cc1` (stereo unspecified)?
TIM10 inh: 75*; tim23-1 inh: 25; tim10-1 inh: 61*; Beta2AR agonist: 7; tim10-1 confirm: 58*; TIM10 conf: 58*

Results for O=C(Cc1c(F)cccc1Cl)OCC(=O)c1ccc[nH]1 ?
TIM10 inh: 5; tim23-1 inh: 18; tim10-1 inh: 11; Beta2AR agonist: -1

Results for c1ccc2c(CN3CCOCC3)csc2c1 ?
TIM10 inh: -2; tim23-1 inh: 7; tim10-1 inh: 6; PfHsp90 set2: -80; Beta2AR agonist: -4

Results for O=C(O)c1cccc(N/N=C/c2cn(-c3ccccc3)nc2-c2cccs2)c1 ?
TIM10 inh: 61*; tim23-1 inh: 10; tim10-1 inh: 47*; PfHsp90 set2: -23; Beta2AR agonist: -7; tim10-1 confirm: 59*; TIM10 conf: 65*

How did Cc1cc(OCCCCOc2ccc(S(N)(=O)=O)c(C)c2)ccc1S(N)(=O)=O do in these assays?
TIM10 inh: -8; tim23-1 inh: 4; tim10-1 inh: 13; PfHsp90 set2: 3; Beta2AR agonist: 20

What do the screens show for `COc1nc(C)cc(C)c1S(=O)(=O)c1ccccc1C`?
TIM10 inh: -8; tim23-1 inh: 11; tim10-1 inh: 2; PfHsp90 set2: -3; Beta2AR agonist: 6

How did CC(C(=O)Nc1ccc(N2CCOCC2)cc1)N1C(=O)NC(C)(C)C1=O (stereo unspecified) do in these assays?
TIM10 inh: 6; tim23-1 inh: -9; tim10-1 inh: -6; PfHsp90 set2: 5; Beta2AR agonist: 0

What do the screens show for `COc1ccc(/C=C/C(=O)C23CC4CC(CC(C4)C2)C3)cc1CN1CCOCC1`?
TIM10 inh: 46*; tim23-1 inh: 38; tim10-1 inh: 46*; PfHsp90 set2: 12; Beta2AR agonist: 8; tim10-1 confirm: 38*; TIM10 conf: 36*

Results for COc1ccc(C(=O)Nc2cc(C(=O)c3ccccc3)c(C)oc2=O)cc1 ?
TIM10 inh: 60*; tim23-1 inh: 45; tim10-1 inh: 66*; PfHsp90 set2: 117*; Beta2AR agonist: -4; tim10-1 confirm: 70*; TIM10 conf: 43*

Results for CN(C)CCN(C(=O)c1cc(Cl)sc1Cl)c1nc2ccc(F)cc2s1 ?
TIM10 inh: 5; tim23-1 inh: 7; tim10-1 inh: 8; PfHsp90 set2: -39; Beta2AR agonist: 5

Results for CC(C)N1C/C(=C/c2ccsc2)C(=O)/C(=C/c2ccsc2)C1 ?
TIM10 inh: 46*; tim23-1 inh: 22; tim10-1 inh: 40*; PfHsp90 set2: 4; Beta2AR agonist: 34; tim10-1 confirm: 28; TIM10 conf: 34*

How did O=C(NCCCn1ccnc1)C1CCN(S(=O)(=O)c2cc([N+](=O)[O-])ccc2Cl)CC1 do in these assays?
TIM10 inh: -4; tim23-1 inh: 4; tim10-1 inh: 7; PfHsp90 set2: 17; Beta2AR agonist: -9

How did COC(=O)COc1ccc(-c2ccc(F)cc2)cc1C=O do in these assays?
TIM10 inh: 74*; tim23-1 inh: 39; tim10-1 inh: 62*; PfHsp90 set2: 11; Beta2AR agonist: 1; tim10-1 confirm: 65*; TIM10 conf: 80*

What do the screens show for `COc1ccc(C(=O)Nc2cc(OC)cc(OC)c2)cc1`?
TIM10 inh: 18; tim23-1 inh: 32; tim10-1 inh: 17; PfHsp90 set2: -4; Beta2AR agonist: -14

How did Cc1ccc(C(=O)N2CCCC2)cc1S(=O)(=O)N1CCCCC1 do in these assays?
TIM10 inh: 15; tim23-1 inh: 10; tim10-1 inh: 3; PfHsp90 set2: -16; Beta2AR agonist: -6

Results for NC(=O)/C=C\C(=O)Nc1cccc(C(F)(F)F)c1 ?
TIM10 inh: 56*; tim23-1 inh: 31; tim10-1 inh: 61*; PfHsp90 set2: 97*; Beta2AR agonist: 5; tim10-1 confirm: 55*; TIM10 conf: 66*

How did COc1ccc(C(=O)Nc2ccc(S(=O)(=O)N3CCCC3)cc2)cc1 do in these assays?
TIM10 inh: 45*; tim23-1 inh: 37; tim10-1 inh: 55*; PfHsp90 set2: 23; Beta2AR agonist: 13; tim10-1 confirm: 31; TIM10 conf: 33*

Results for Clc1ccc(Nc2nc(C3CC3)cs2)cc1 ?
TIM10 inh: 43*; tim23-1 inh: 48; tim10-1 inh: 54*; PfHsp90 set2: -18; Beta2AR agonist: 0; tim10-1 confirm: 49*; TIM10 conf: 20

Results for N/C(=N\N=C/c1ccc(Br)cc1)N/N=C\c1ccc(Br)cc1 ?
TIM10 inh: 32; tim23-1 inh: -10; tim10-1 inh: -15; PfHsp90 set2: -2; Beta2AR agonist: 7

Results for Cc1ccc(O)c(-c2cc(-c3ccccc3C)[nH]n2)c1 ?
TIM10 inh: 66*; tim23-1 inh: -9; tim10-1 inh: 52*; PfHsp90 set2: -48; Beta2AR agonist: 3; tim10-1 confirm: 18; TIM10 conf: -1

What do the screens show for `COc1ccc(-c2oc3ccccc3c2C(=O)Oc2ccccc2)cc1`?
TIM10 inh: 5; tim23-1 inh: 6; tim10-1 inh: 6; PfHsp90 set2: -2; Beta2AR agonist: -16

What do the screens show for `N/N=C(/Cc1nc2ccccc2[nH]1)c1ccc([N+](=O)[O-])cc1`?
TIM10 inh: 51*; tim23-1 inh: 28; tim10-1 inh: 42*; PfHsp90 set2: 12; Beta2AR agonist: 7; tim10-1 confirm: 50*; TIM10 conf: 58*

Results for COc1ccccc1Nc1nc(N)nc(CSC(=S)N2CCCCC2C)n1 (stereo unspecified) ?
TIM10 inh: 49*; tim23-1 inh: 38; tim10-1 inh: 42*; PfHsp90 set2: 3; Beta2AR agonist: -4; tim10-1 confirm: 27; TIM10 conf: -23

What do the screens show for `COCCNC(=O)CN1C(=O)NC(c2ccccc2)(c2ccccc2)C1=O`?
TIM10 inh: -4; tim23-1 inh: 20; tim10-1 inh: 18; PfHsp90 set2: 13; Beta2AR agonist: 2

How did Cc1ncc(CO)c(/C=N/NC(=S)Nc2ccc(Cl)c(Cl)c2)c1O do in these assays?
TIM10 inh: 92*; tim23-1 inh: 20; tim10-1 inh: 51*; PfHsp90 set2: 28; Beta2AR agonist: 5; tim10-1 confirm: 33*; TIM10 conf: 38*
